# This excerpt belongs to a sample that is enriched for hits.
# ALOX12 inh = ALOX12 (human) lipoxygenase inhibition | purified 12hLO, xylenol orange hydroperoxide absorbance | 1.1% of 580,000 active | AID 1671190 | Potency, µM (highest dose often 108 µM), for the others: at the top dose activity change, negative = inhibition, hits mostly inhibitors | P18054; further: potency means the concentration at half of the fitted maximal effect
# Target sequence (P18054 whole entry, looked up): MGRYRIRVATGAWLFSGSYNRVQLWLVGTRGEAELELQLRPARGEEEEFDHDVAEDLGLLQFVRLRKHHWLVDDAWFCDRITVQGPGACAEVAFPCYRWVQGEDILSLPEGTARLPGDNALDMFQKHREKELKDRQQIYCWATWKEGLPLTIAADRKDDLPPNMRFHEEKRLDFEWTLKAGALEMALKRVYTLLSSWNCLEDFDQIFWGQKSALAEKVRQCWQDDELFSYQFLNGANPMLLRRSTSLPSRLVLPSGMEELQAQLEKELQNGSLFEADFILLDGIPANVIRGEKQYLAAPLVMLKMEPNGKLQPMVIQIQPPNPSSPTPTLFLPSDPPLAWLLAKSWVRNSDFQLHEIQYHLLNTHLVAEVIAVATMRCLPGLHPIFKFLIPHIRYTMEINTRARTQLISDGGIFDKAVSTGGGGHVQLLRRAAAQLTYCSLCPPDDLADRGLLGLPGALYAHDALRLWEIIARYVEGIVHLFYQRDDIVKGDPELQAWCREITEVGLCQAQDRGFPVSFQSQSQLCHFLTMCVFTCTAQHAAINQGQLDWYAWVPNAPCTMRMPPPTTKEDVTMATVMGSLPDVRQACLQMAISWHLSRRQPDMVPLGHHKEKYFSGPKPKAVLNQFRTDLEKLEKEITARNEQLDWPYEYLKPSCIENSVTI
#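 Purified human 12hLO (150 nM final) in 25 mM Hepes, 0.01% Triton X-100, pH 7.0 was preincubated 15 min at room temperature with compound. Then 40 uM arachidonic acid was added, 30 min. Hydroperoxide was read by Fe-XO absorbance ratio 573/405 nm.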
# HT1080-NT tox = kills 2HG-producing HT-1080-NT fibrosarcoma cells. Potency, µM (highest dose often 46.1 µM), inactives show at the highest dose activity, negative = less viability, usual class: cytotoxic. AID 686970. 1.6% of 360,000 active. HT-1080-NT fibrosarcoma viability, CellTiter-Glo ATP luminescence, 48 h;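 further: NT is the 2HG producing partner of a matched IDH1 knockdown line; potency means the concentration at half of the fitted maximal effect; 0% = DMSO-treated cells and -100% = media-only wells without cells; nearly all actives have a fitted effect of over 55% in size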
#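 Luminescent CellTiter-Glo readout after 48 hours of compound exposure at 37 degrees C defined viability of HT-1080-NT cells. Activity was normalized to DMSO wells and cell-free media wells; concentration-response curves were fitted and assigned curve classes.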
# HT1080 IDH1KD tx = toxicity to HT-1080 IDH1 knockdown cells (counter line) | HT-1080 IDH1 knockdown viability, ATP luminescence, 48 h | Potency, µM (highest dose often 46.1 µM), inactives show top-dose activity, negative = toxicity, usual class: cytotoxic | 2% of 360,000 active | AID 686971;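 further: potency means the concentration at half of the fitted maximal effect; 0% = DMSO wells and -100% = cell-free medium wells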
#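 In this qHTS, HT-1080 cells depleted of IDH1 are exposed for 48 h at 37 °C to compound titrations. Toxicity is scored from CellTiter-Glo luminescence, with DMSO as full viability and medium alone as none.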
# TDP1 cell CPT = DT40-hTDP1 cell growth loss with CPT. chicken DT40 Tdp1-/-;hTDP1 cells + 20 nM CPT, ATP luminescence, 48 h. Potency, µM (doses to about 46.2 µM), inactives show top-dose activity change, negative = growth inhibition, most hits filed as inhibitors. 12% of 420,000 active. AID 686979; further: potency means the concentration at half of the fitted maximal effect; nearly all actives have a fitted effect of over 55% in size
#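 Cell growth measured by CellTiter-Glo luminescence after a minimum 48 h, 37 C compound exposure with 20 nM CPT in Tdp1-knockout DT40 cells stably expressing hTDP1, seeded 400/well; qHTS titration format.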
# TDP1 cell noCPT = qHTS for Inhibitors of human tyrosyl-DNA phosphodiesterase 1 (TDP1): qHTS in cells in absence of CPT; DT40 Tdp1-/- hTDP1 cells, no CPT, ATP luminescence, 48 h; Potency, µM (series often up to 46.2 µM), without a hit: top-dose activity change, negative = growth inhibition, usual class: inhibitors; 15% of 420,000 active; AID 686978, 2013; further: potency means the concentration at half of the fitted maximal effect; nearly all actives have a fitted effect of over 55% in size
#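 A cellular qHTS used chicken DT40 cells lacking endogenous Tdp1 but carrying stably transfected human TDP1. Compounds were applied without camptothecin, and cell growth kinetics were judged by ATP-dependent luminescence after ≥48 hr.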
# IL-1B inflam inh = blocks inflammasome-driven IL-1 beta release. 4.7% of 360,000 active. AID 743279. THP-1 LPS/ATP IL-1B secretion, AlphaLISA, 16 h; hits give low values. activity change, % at 57.5 µM; in the data active means activity change below about -50%; inconclusive means mostly about -30% to -49%
#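 THP-1 cells pretreated 1 hr with compounds (up to 57.5 uM final), then stimulated with LPS (250 ng/mL final) plus ATP (1.25 mM final); secreted IL-1B measured by AlphaLISA after 16 hr, decreased signal indicating inhibition.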
# Numbers without * were called inactive; i = inactive; ? = inconclusive; . = no result shown; [ ] = another dose, or the depositor's remark. Unless noted, the call rests on the fitted dose curve; in most records, active means well fitted curve in the direction sought with a large enough effect; inconclusive means small, poorly fitted or top-dose-only effect, or another doubt; inactive means no such curve, though single readings can be large; an effect the other way counts as inactive or inconclusive. Unless noted, on the % scale 0 is the no-effect control and ±100 the full control effect.
SMILES,ALOX12 inh,HT1080-NT tox,HT1080 IDH1KD tx,TDP1 cell CPT,TDP1 cell noCPT,IL-1B inflam inh
CN(Cc1cccnc1)Cc1nc(CC(N)=O)nn1-c1ccc2c(c1)CCC2,2%,.,.,.,.,.
COCCN(C)C[C@H]1C[C@H](CO)CN(C(=O)c2c(C)cccc2OC)C1,10%,.,.,.,.,.
N#Cc1cccc(CSc2nccc(C(F)(F)F)n2)c1,-1%,.,.,.,.,.
COc1ccccc1-c1cc2nc(-c3ccccc3)cc(N3CCN(C(=O)c4ccco4)CC3)n2n1,?,0%,4%,12µM*,6.5µM*,14
CC(=O)Nc1cc(-c2ccccc2)ccc1O,?,-6%,-3%,21µM*,?,13
O=C(CSc1nc2c([nH]c3ccccc32)c(=O)n1-c1ccc(Cl)cc1)N1CCCCCC1,0%,.,.,?,21µM*,.
COc1ccc(CC(=O)N(C)C2CCc3nnc(C)n3CC2)cc1Cl (stereo not drawn),0%,.,.,.,.,.
O=C(O)C1CC(=O)N(c2ccc(S(=O)(=O)Nc3ccccc3F)cc2)C1 (stereo not drawn),-15%,.,.,.,.,.
COc1ccc(NC(=O)c2cccc3c(-c4ccc(OC)cc4C)coc23)cc1,-17%,?,?,?,?,23
CSc1nc(C)c2c(n1)N(c1ccc(F)cc1)CC2,-1%,12%,4%,-2%,?,-13
OC(CC#CCN1CCN(CC#CCC(O)(c2ccccc2)c2ccccc2)CC1)(c1ccccc1)c1ccccc1,11µM*,.,.,.,.,.
c1cncc(CNc2nc(-c3cccnc3)nc3ccccc23)c1,?,1%,-12%,?,0%,-5
O=c1c2c(CO)c(-c3ccccc3)nn2ccn1Cc1ccccc1F,3%,.,.,.,.,.
CCN(CC(=O)N(C)C)C(=O)CCc1ncc(-c2ccccc2Cl)o1,7%,.,.,.,.,.
Cc1ccccc1C1(CC(=O)N2CC3CC4CC(C3)CC2C4)CC(=O)N(Cc2cccnc2)C1=O (stereo not drawn),17%,.,.,-8%[9.04 µM],?,.
CC(=O)C1=C(O)C(CSCc2ccccc2)N(C)C1=O (stereo not drawn),10µM*,2%,-1%,-21%,?,17
CCOC(=O)C(=O)NCC(c1cccs1)S(=O)(=O)c1ccc(Cl)cc1 (stereo not drawn),-24%,-1%,13%,-4%,10%,21
CC1CCc2sc(C(=O)OCC(=O)N3CCC(c4ccccc4)=N3)cc2C1 (stereo not drawn),21%,.,.,.,.,.
Cc1ccccc1OCCSc1nc2ccccc2n1CC(O)CO (stereo not drawn),10%,.,.,.,.,.
COC(=O)c1sc(NC(=O)c2cc(-c3ccccc3)nc3ccccc23)c(C#N)c1C,-27%,?,?,8.2µM*,7.3µM*,7
CCOC(=O)C1=C(CNCc2ccccc2Cl)NC(=O)NC1c1cc(C)ccc1C (stereo not drawn),9%,.,.,.,.,.
O=C(c1ccc2c(c1)N(Cc1cccc(Cl)c1)C(=O)c1ccccc1S2(=O)=O)N1CCc2ccccc21,-10%,.,.,2.1µM*,1.6µM*,.
OCC1(CNCc2ccc(F)cc2)C[C@@H](O)[C@@H](O)C1 (stereo partly drawn),63%[176 µM],.,.,.,.,.
COC(=O)c1cc(NC(=O)c2ccccc2OC(F)F)ccc1F,-2%,.,.,.,.,.
COc1ccc(OC)c(CN2CCCn3nc(C)c(-c4cnccc4C)c32)c1,1%[176 µM],.,.,.,.,.
SMILES,ALOX12 inh,HT1080-NT tox,HT1080 IDH1KD tx,TDP1 cell CPT,TDP1 cell noCPT,IL-1B inflam inh
NNC(=O)CSc1c(-c2ccccc2)c2cc(Cl)ccc2[nH]c1=O,110%,-2%,-2%,2%,?,-18
CCOC(=O)N1CCN(C2=C(NS(=O)(=O)c3ccc(Br)cc3)C(=O)c3ccccc3C2=O)CC1,?,-28%,?,12µM*,16µM*,13
Cc1oc(-c2ccc(Cl)cc2)nc1CN1CCCC(C(=O)NCCc2ccc(Cl)cc2)C1 (stereo not drawn),-21%,.,.,7.3µM*,5.8µM*,.
COc1ccc([C@H]2CC(=O)C=C(c3ccc(Oc4ccccc4)cc3)C2)cc1OC,8%,-13%,-14%,10µM*,23µM*,-3
CNC(=O)[C@@H]1CN(S(=O)(=O)c2ccc3c(c2)CCC3)C[C@H]1c1nc(C)no1,35%,.,.,.,.,.
Cn1c(SCCC(=O)Nc2sccc2C#N)nnc1-c1ccccc1F,19%,.,.,.,.,.
COCCN(C(=O)c1cc2c(s1)CCC(C)C2)c1c(N)n(CC(C)C)c(=O)[nH]c1=O (stereo not drawn),-30%,.,.,.,.,.
Oc1ccc(C(c2nnnn2CCc2ccccc2)N2CCN(c3nc4ccccc4s3)CC2)cc1 (stereo not drawn),-17%,7%,-3%,16µM*,13µM*,-50*
O=C(NNC(=O)c1ccccc1-c1ccccc1C(=O)O)c1ccccc1,-13%,4%,2%,2%,11%,-3
CC(C)COC(=O)N1CCCCC1c1cc(C(=O)Nc2ccccc2)no1 (stereo not drawn),-2%,-2%,-5%,18µM*,?,-25
COc1cc2ncnc(Nc3cccc(Cl)c3)c2cc1OC,0%[57.4 µM],.,.,18µM*,13µM*,.
O=C(O)CN(CCO)CCO,-11%,.,.,.,.,.
c1ccc2c(c1)OCC(c1nn3c(Cn4nnc5ccccc54)nnc3s1)O2 (stereo not drawn),?,-23%,-7%,26µM*,?,-18
CCOC(=O)/C(=N/Nc1ccc(Cl)cc1)S(=O)(=O)c1ccccc1,-6%[57.4 µM],-25%,1%,-26%,?,-69*
CC(C)(C)c1ccc(-n2ncc3c2CCCC3NC(=O)CCN2CCCO2)cc1 (stereo not drawn),14%,-10%,-7%,23µM*,?,38
Cn1c(/C(C#N)=C/c2ccc(-c3ccc(S(N)(=O)=O)cc3)o2)nc2ccccc21,-6%,-1%,-13%,13µM*,15µM*,123
COc1ccc(NC(=O)CSc2nc3c(c(-c4cccs4)c2C#N)CN(C)CC3)cc1OC,7%,-15%,-19%,29µM*,?,?
c1ccc(CC2=NOC3(CCN(Cc4ccccc4)C3)C2)cc1 (stereo not drawn),55%[176 µM],.,.,.,.,.

# Screening data: PubChem, National Center for Advancing Translational Sciences (NCATS)
